GLS inhibitor = qHTS for Inhibitors of Glutaminase (GLS); Glutaminase kidney isoform, mitochondrial (Homo sapiens), O94925; GLS enzymatic activity, qHTS titration; Potency, µM (highest dose often 45.5 µM), inactives show at the top dose activity change, negative = inhibition, actives largely listed as inhibitors; 0.21% of 410,000 active; AID 624170, 2012; further: potency means the concentration at half of the fitted maximal effect; on the % scale 0 is the no-effect control and ±100 the full control effect
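hKGA in 45 mM KH2PO4 pH 8.2, 0.02% Tween-20 with pin-transferred compounds; 1 mM L-glutamine (stock) plus glutamate oxidase/HRP/Amplex Red coupling added. Fluorescence read initially and after 30 min at RT.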
pAkt inh = HTS Assay for Inhibitors of Akt Phophorylation: Primary Screen | 0.32% of 360,000 active | activity change, % for hits at 50 µM | Neuro2A IGF-stimulated pAkt S473 HTRF, 20 min; active compounds read low | AID 651550, 2012; in the data active means activity change below about -80%; inconclusive means mostly about -51% to -80%; further: on the % scale 0 is the no-effect control and ±100 the full control effect
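Neuro2A cells in DMEM with 0.5% FBS, overnight at 37 deg C, given compound at single 50 µM final, then IGF (6 nM final) for 20 min at 37 deg C. Lysed; phospho-Akt Ser473 by HTRF after 24 h, 665/615 ratio.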
Glioma ERSR ind = qHTS for Inducers of the Endoplasmic Reticulum Stress Response (ERSR) in Human Glioma: qHTS | U87-MG GRP78 promoter luciferase reporter, 16 h | Potency, µM, without a hit: top-dose activation, hits mostly activators | 0.02% of 420,000 active; further: potency means the concentration at half of the fitted maximal effect; series mostly up to about 76 µM; % of control where 0% means no effect; nearly all actives have a fitted effect of over 35% in size
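Stably transfected U87-MG human glioma cells carrying a GRP78-based luminescent sensor were seeded at 1000 cells/well, pin-dosed with compounds and incubated 16 h. Luciferase reagent was then added, and end-point luminescence was read after 10 min at room temperature.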
mIDH1 inhibitor = qHTS for Inhibitors of mutant isocitrate dehydrogenase 1 (IDH1): qHTS. Isocitrate dehydrogenase [NADP] cytoplasmic (Homo sapiens), O75874. IDH1-R132H enzyme, NADPH consumption, diaphorase/resazurin fluorescence. Potency, µM (top dose mostly 76.6 µM), for the others: at the highest dose activity change, negative = inhibition, most hits filed as inhibitors. 0.093% of 390,000 active; further: potency means the concentration at half of the fitted maximal effect; on the % scale 0 is the no-effect control and ±100 the full control effect; nearly all actives have a fitted effect of over 65% in size
Target sequence (O75874 whole entry R132H, stated change not applied): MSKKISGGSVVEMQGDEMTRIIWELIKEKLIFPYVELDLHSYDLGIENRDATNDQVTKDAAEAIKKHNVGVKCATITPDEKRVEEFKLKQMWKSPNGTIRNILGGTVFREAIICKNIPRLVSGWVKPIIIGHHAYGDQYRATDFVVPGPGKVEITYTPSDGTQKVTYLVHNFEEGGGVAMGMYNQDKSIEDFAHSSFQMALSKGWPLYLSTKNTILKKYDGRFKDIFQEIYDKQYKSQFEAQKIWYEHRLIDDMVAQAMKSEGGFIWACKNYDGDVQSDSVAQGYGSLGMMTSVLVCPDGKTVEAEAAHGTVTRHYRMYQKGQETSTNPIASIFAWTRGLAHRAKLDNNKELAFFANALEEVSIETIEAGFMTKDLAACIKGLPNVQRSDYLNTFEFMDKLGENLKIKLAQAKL
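IDH1-R132H (0.5 ug/mL) preincubated 30 min with compound, then NADPH (0.016 mM) and alpha-KG (2 mM) added; 80 min at RT, pH 7.5. Remaining NADPH coupled via diaphorase/resazurin to fluorescence (540/590 nm); concentration-response curves normalized to no-enzyme control.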
CCT modulator = High-Throughput Screening for Modulators of Cytosolic Chaperonin Activity | purified chaperonin ATPase assay, HTRF ADP detection, 30 min | 0.3% of 360,000 active | activity change, % (concentration not given with the values), hits read low; in the data active means activity change below about -30%; further: on the % scale 0 is the no-effect control and ±100 the full control effect
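We incubate TRiC, 40 or 20 nM final, with library compounds at 76 uM and 10 uM ATP for 30 min at 37 °C. ADP formed is detected with Transcreener HTRF reagents after 30 min at room temperature.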
Mm-Cpn inhibitor = Inhibitors of TCP-1 ring complex (TRiC) of Methanococcus maripaludis (MmCpn): qHTS | Chaperonin Mm-Cpn (Methanococcus maripaludis) | AID 504842, 2011 | Potency, µM (titrated, usually from 76.9 µM), inactives show top-dose activity, negative = inhibition, hits mostly inhibitors | 0.031% of 330,000 active | purified Mm-Cpn ATPase, ADP Transcreener TR-FRET; further: potency means the concentration at half of the fitted maximal effect; on the % scale 0 is the no-effect control and ±100 the full control effect; nearly all actives have a fitted effect of over 80% in size
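Eu-cryptate anti-ADP/ADP-d2 competition gives a ratio inversely related to ADP. Enzyme at 25 nM was pre-exposed to compound for 10 min, then given 10 uM ATP for 30 min, 37°C throughout.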
* hit, by the source's call; i = inactive; ? = inconclusive; . = no result shown; [ ] = another dose, or the depositor's remark. In the library only some 0.85% were active in any assay of this set; here they are far more common. Unless noted, the call rests on the fitted dose curve; in most records, active means well fitted curve in the direction sought with a large enough effect; inconclusive means small, poorly fitted or top-dose-only effect, or another doubt; inactive means no such curve, though single readings can be large; an effect the other way counts as inactive or inconclusive.

SMILES	GLS inhibitor	pAkt inh	Glioma ERSR ind	mIDH1 inhibitor	CCT modulator	Mm-Cpn inhibitor
Cc1ccc(S(=O)(=O)Cc2ccc(C(=O)O)o2)cc1	13µM*	i	-6%	7%	2	2%
COc1ccccc1C1CN(CC(=O)N2CCC(C(O)c3ccccn3)CC2)Cc2ccccc2O1 (configuration not stated)	.	.	-2%	.	.	.
COc1ccccc1-c1ccc(/C=C2/C=C(C)OC2=O)o1	3%	i	0%	3%	0	-3%
Cn1c2ccccc2c2cc(C(=O)N3CCOc4ccc(C(C)(O)CCn5cccn5)cc4C3)ccc21 (configuration not stated)	.	.	-3%	.	.	.
Cc1c(C(=O)NCC2(N3CCOCC3)CCCC2)cnn1-c1nccc(-c2ccccc2F)n1	.	.	-4%	.	.	.
COCCNc1nc2c(c(=O)n(Cc3ccccc3F)c(=O)n2C)n1C	16µM*	i	-2%	-4%	-2	-1%
COCCCNC(=O)/C(C#N)=C/c1ccc(OCC(=O)O)c(OC)c1	10µM*	i	-6%	5%	1	2%
CCC1CN(CCNC(=O)C2CCCCN2C)Cc2cc(OC)ccc2O1 (configuration not stated)	.	.	1%	.	.	.
COc1ccc(S(=O)(=O)N(C)CC(=O)NC2CCCC2)cc1Cl	1%	-110%*	-2%	3%	-2	0%
COc1ccc(N=C2S/C(=C\c3ccc(N4CCOCC4)o3)C(=O)N2CCc2c[nH]c3ccccc23)cc1	.	.	.	.	.	2%
COc1ccccc1-c1nc2cc(C(=O)NC[C@H]3CCc4ccccc4O3)cc(NC(C)=O)c2n1C	.	.	-4%	.	.	.
Cc1cc(C)cc(N(CC(=O)Nc2ccc(-c3nc4ccc(C)cc4s3)cc2)S(C)(=O)=O)c1	8%	i	0%	2%	-2	-13%
Cc1ccc(-c2cc(C(=O)Nc3ccc4c(c3)OCCO4)c3ccccc3n2)cc1	-4%	.	2%	7%	-33*	-20%
CCn1c(C)nc2cc(S(=O)(=O)C(F)(F)C(F)C(F)(F)F)ccc21 (configuration not stated)	-7%	i	?	4%	-48*	0%
COc1ccc(/C=C(\C#N)C(=O)NCCc2ccccc2)cc1OCc1ccccc1	1%	i	-4%	3%	-3	4%
Oc1ccc(/C=N/Nc2ccnc3cc(Cl)ccc23)c(O)c1O	13µM*	i	-4%	2%	0	-2%
CCN(CC)S(=O)(=O)c1ccc(-c2nnc(SCC(=O)Nc3nnc(C)s3)n2CC)cc1	3%	-112%*	-4%	9%	2	-1%
CC(=O)Nc1ccc(S(=O)(=O)Oc2cccc(/C=C3\SC(N)=NC3=O)c2)cc1	18µM*	i	4%	0%	1	-1%
CCCCSc1cnn(-c2ccccc2)c(=O)c1SCCCC	1%	i	-3%	9%	-3	40µM*
N#Cc1cc(-c2ccc(Cl)cc2)cn(Cc2c(Cl)cccc2Cl)c1=O	0%	-95%*	3%	13%	-2	0%
Cc1oc(-c2ccccc2NC(=O)c2cccnc2)nc1CNC(=O)C1CCCCCN1C (configuration not stated)	.	.	-2%	.	.	.
Cc1nc2ccc(C(=O)N3CCc4c(cnc(C)c4CNC(=O)/C=C/c4cccs4)C3)cc2nc1C	.	.	-3%	.	.	.
CCN(CC)S(=O)(=O)c1ccc(OC)c(NC(=O)C(C)Oc2ccc3c(C)cc(=O)oc3c2)c1 (configuration not stated)	2%	i	-6%	2%	-31*	-22%
Cc1onc(-c2c(Cl)cccc2Cl)c1C(=O)NC1C(=O)N2C1SC(C)(C)C2C(=O)O (configuration not stated)	13µM*	i	-5%	0%	-1	1%[15.4 µM]
COC(=O)c1ccc(C(=O)NCC2Cc3cccc(-c4ccc(C(=O)OC)cn4)c3O2)cc1 (configuration not stated)	.	.	-1%	.	.	.
